PriA SSB inh: inhibitors of Klebsiella pneumoniae PriA binding to SSB C-terminal tail, primary screen, biochemical, AlphaScreen. PriA–SSB C-terminal tail interaction (Klebsiella pneumoniae). AlphaScreen SSBct-PriA binding, biotinylated peptide. inhibition, % at 33 µM. hit rate 0.6% among 430,000. AID 1272365, 2023; in the data active means inhibition mostly above about 37%, no sharp cut-off; inactive means mostly below about 20%;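 further: plate controls were negative control peptide for no effect and reference peptide for full effect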
DUSP3 inh: VHR1 phosphatase inhibitors, primary screen, biochemical, absorbance, uHTS; Dual specificity protein phosphatase 3 (Homo sapiens), P51452; recombinant VHR phosphatase, pNPP absorbance; inhibition, % at 13.3 µM; hit rate 0.52% among 290,000; AID 1654, 2009; in the data active means inhibition above about 50%
SARS 3CLpro inh-1: SARS-CoV 3CLpro protease inhibitors, primary screen, biochemical, quenched FRET | inhibition, % at 6 µM | recombinant SARS-CoV 3CLpro, quenched FRET peptide cleavage | AID 1706, 2009 | hit rate 0.14% among 290,000; in the data active means inhibition above about 12%
CCHFV vOTU inh: CCHFV vOTU protease inhibitors, primary screen, biochemical, Pep-AMC substrate, fluorescence; Crimean-Congo hemorrhagic fever virus L polyprotein viral ovarian tumor (vOTU) protease …; inhibition, % at 11.5 µM; hit rate 0.55% among 370,000; AID 651958, 2012; in the data active means inhibition above about 30%; further: 0% = vehicle wells with enzyme and 100% = no enzyme wells
RecA intein inh: Mtb RecA intein splicing inhibitors, primary screen, biochemical, fluorescence, HTS; Protein RecA (Mycobacterium tuberculosis (strain ATCC 25618 / H37Rv)), P9WHJ3; cell-free RecA intein splicing; inhibition, % (no concentration beside the values); hit rate 0.75% among 290,000; AID 2221, 2009; in the data active means inhibition above about 30%;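 further: 0% = vehicle wells and 100% = reference inhibitor control wells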
Target sequence (P9WHJ3 whole entry, looked up): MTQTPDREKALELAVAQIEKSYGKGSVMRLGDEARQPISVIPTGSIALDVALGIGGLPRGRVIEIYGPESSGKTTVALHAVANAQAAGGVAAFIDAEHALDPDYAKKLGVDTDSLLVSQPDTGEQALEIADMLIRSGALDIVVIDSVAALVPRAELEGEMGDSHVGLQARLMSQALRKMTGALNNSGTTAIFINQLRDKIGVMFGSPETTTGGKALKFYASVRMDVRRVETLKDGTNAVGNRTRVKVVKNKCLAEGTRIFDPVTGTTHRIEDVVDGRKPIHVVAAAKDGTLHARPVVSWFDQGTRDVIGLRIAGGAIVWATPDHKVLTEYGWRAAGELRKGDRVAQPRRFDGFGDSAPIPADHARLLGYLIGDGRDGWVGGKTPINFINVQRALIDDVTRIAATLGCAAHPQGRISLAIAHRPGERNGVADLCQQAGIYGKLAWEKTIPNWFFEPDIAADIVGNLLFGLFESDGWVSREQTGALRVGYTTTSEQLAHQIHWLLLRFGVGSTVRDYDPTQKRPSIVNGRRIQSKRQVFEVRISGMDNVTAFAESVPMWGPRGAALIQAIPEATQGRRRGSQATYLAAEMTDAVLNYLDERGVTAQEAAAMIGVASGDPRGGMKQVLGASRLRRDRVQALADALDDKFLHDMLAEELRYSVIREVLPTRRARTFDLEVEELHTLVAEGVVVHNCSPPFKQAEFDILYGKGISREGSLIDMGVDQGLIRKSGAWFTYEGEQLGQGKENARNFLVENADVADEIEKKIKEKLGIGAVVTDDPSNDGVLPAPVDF
SARS 3CLpro inh-2: confirmation of SARS coronavirus 3C-like protease inhibitors, retest, confirmation, biochemical; shares compounds with SARS 3CLpro inh-1; QFRET protease activity assay, 3CLpro; inhibition, % at 6 µM; hit rate 36% among 380; AID 1879, 2009; in the data active means inhibition above about 13%
Starred values were filed as active, the others as inactive; x = no result given. The list is not random: actives were taken first. Their share in the collection is about 1.7%.

SMILES	PriA SSB inh	DUSP3 inh	SARS 3CLpro inh-1	CCHFV vOTU inh	RecA intein inh	SARS 3CLpro inh-2
Cc1cccc(N2C(N)=C(C#N)C(C#N)(C#N)C2c2ccccc2)c1 (stereo not drawn)	-5	-6	14*	18	22	4
CCOc1cc(/C=C2\C(=O)N(c3cccc(C(=O)O)c3)N=C2C(F)(F)F)ccc1OCC(=O)Nc1ccccc1OC	x	-13	6	x	33*	x
CC(=NNC(=O)c1ccc(Cl)c(Cl)c1)c1cccc(NC(=O)C(C)C)c1	-29	x	x	x	x	x
NCCn1ncc2c(N3CCCCCC3)ncnc21	-1	x	x	x	x	x
CC1CCN(c2ccc3nnc(CCC(=O)NCCCOC(C)C)n3n2)CC1	-9	4	16*	9	1	-1
Clc1ccccc1/C=C/c1ccnc2ccccc12	-27	13	3	6	22	x
Cc1cccc(C)c1NC(=O)Cc1cc(=O)[nH]c(SCc2cccc(Cl)c2)n1	-11	x	x	x	x	x
O=C(Cc1ccc(Cl)c(Cl)c1)Nc1cccnc1	-15	2	23*	-13	-2	21*
Cc1cc(C)c(N(C(=O)Cn2nnc3ccccc32)C(C(=O)NC(C)(C)C)c2ccsc2)c(C)c1 (stereo not drawn)	6	6	43*	17	5	69*
Cc1ccc2[nH]c(=O)c(CN(CCc3ccccc3)Cc3nnnn3CC3CCCO3)cc2c1 (stereo not drawn)	5	-4	57*	15	4	4
O=C(Nc1nc(-c2cccs2)cs1)c1ccc(Cl)cc1	-13	2	13*	5	9	4
O=C(CSc1ncnc2c1cnn2-c1ccc(Cl)cc1)Nc1nccs1	-1	x	x	x	x	x
O=C(NCCC1=CCCCC1)c1c(O)nc2ccccn2c1=O	-4	38	-4	17	7	x
Cc1ccc(SCc2[nH]nc3c2C2(C(=O)Nc4ccc(F)cc42)C(C#N)=C(N)O3)cc1 (stereo not drawn)	-1	2	4	-8	x	x
Cc1cc2nc(NC(=O)c3ccc(S(=O)(=O)N4CCCC4)cc3)sc2cc1C	-8	x	x	x	x	x
O=C(Oc1cccnc1)c1ccc(Cl)cc1	-12	0	24*	-1	3	34*
O=C(Nc1ccc(NC(=S)NC(=O)c2ccccc2Cl)cc1)c1cccc(Cl)c1	5	x	16*	2	x	4
CC(C)(C)OC(=O)NCc1ccc(CNC(=O)c2[nH]cnc2C(=O)N[C@@H](Cc2ccccc2)C(=O)OC(C)(C)C)cc1	-11	13	15*	25	0	12
O=C1C(C2=NC(c3ccccn3)C3C(=O)N(c4ccccc4)C(=O)C23)=C(O)c2ccccc21 (stereo not drawn)	-7	-7	80*	16	-2	3
O=C1C(=Cc2cn(-c3ccccc3)nc2-c2ccc(OCc3ccccc3F)cc2)SC(=S)N1CCS(=O)(=O)O	x	x	x	28	x	x
CN(C)CCN(C(=O)c1ccc2c(c1)OCCO2)c1nc2cc3c(cc2s1)OCO3	14	-15	0	3	0	x
O=C(Nc1ccc(-c2nc3cccnc3s2)cc1)c1ccccc1C(=O)c1ccccc1	-16	x	x	x	x	x
O=C(O)c1cc(NN=C2c3ccccc3-c3ccccc32)ccc1Cl	-4	-23	14*	17	7	11
O=C(C1CC1)N(Cc1cccnc1)c1nc2c(C(F)(F)F)cccc2s1	-9	x	x	x	x	x
O=c1c2cc([N+](=O)[O-])cc([N+](=O)[O-])c2[nH]n1-c1ccccc1	15	11	2	15	3	x
SMILES	PriA SSB inh	DUSP3 inh	SARS 3CLpro inh-1	CCHFV vOTU inh	RecA intein inh	SARS 3CLpro inh-2
COc1cccc(NC(=O)Nc2ccc3c(c2)CCCN3S(=O)(=O)c2ccccc2)c1OC	-8	x	x	x	x	x
CC(C)C1C(C#N)=C(N)Oc2n[nH]c(-c3cccs3)c21 (stereo not drawn)	-18	2	-4	-11	15	x
CCc1nnc(NS(=O)(=O)c2ccc(NC(=O)/C=C/c3ccc(F)cc3)cc2)s1	9	-11	13*	3	3	-2
CCOC(=O)C1CCN(C(=O)c2ccc3c(c2)NC(=O)/C(=C\c2cccc(C)c2)S3)CC1	-7	-2	13*	10	-2	1
CCn1nc(NS(=O)(=O)c2ccccc2)c2cc3cc(C)ccc3nc21	-11	-2	12*	16	-1	1
O=C(c1ccco1)N1CCN(C(=O)C2CCCN(S(=O)(=O)Cc3ccccc3)C2)CC1 (stereo not drawn)	1	16	2	6	2	x
